According to PubChem BioAssay (NCI):
About 83,000 compounds went through this panel and 20% of them were active in at least one assay; those are over-represented in the sample as a whole.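 How to read the values: 0–100, growth inhibition (40 = 60% inhibited); 0, no net growth; -100 to 0, cell death (-40 = 40% of starting cells died; -100 = all dead).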 Unmarked numbers belong to inactive results. The source made the active and inactive calls. How the source made its calls: active means growth percent below 10; inactive means the rest.

test system: HL-60(TB) leukemia; assay: NCI-60 one-dose screen, 48 h (100 = growth as untreated, 0 = no growth, -100 = all killed); conditions: 10 µM unless noted

SMILES	growth
CC(C)OP(=O)(OC(C)C)c1ncc(-c2ccc(C(F)(F)F)cc2)c(NC2CCCCCC2)n1	-43.9% [33.3 µM] (active)
COc1cc(/C=C2\CN(C)C/C(=C\c3cc(CN4CCCCC4)c(O)c(OC)c3)C2=O)cc(CN2CCCCC2)c1O	11%
N#Cc1c(N)n2c(nc1=Nc1ccc([N+](=O)[O-])cc1)sc1cc(Cl)ccc12	117%
Nc1nc(N)c(-c2ccc(Cl)c(Cl)c2)c(CBr)n1	59.5%
OC(c1cc2cc(Cl)ccc2c2cc(C(F)(F)F)ccc12)C1CCCCN1 (stereo unspecified)	-61.1% (active)
O=S(=O)(O)CCI	99.5%
C1Cc2onc(-c3noc4c3CCC4)c2C1	103%
C[C@@H]1NC(=O)[C@H](Cc2ccccc2)N(Cc2cccnc2)C1=O	103%
CN(C)CCCN(CCC1CCCCC1)CCC1CCCCC1	30.1%
O=C(N=Nc1c(O)[nH]c2ccccc12)Nc1ccc(Cl)cc1	38.9%
O=C(CN1C(=O)NC2NC(=O)NC21)N/N=C/c1cccc([N+](=O)[O-])c1 (stereo unspecified)	99.1%
CCCCc1n(Cc2ccc3ccccc3n2)cc[n+]1Cc1ccc2ccccc2c1	-46.1% (active)
COc1cc(CNS(=O)(=O)c2ccc(C)cc2)ccc1OCc1cn(-c2ccccc2)nn1	85.2%
COc1ccc(-c2nc(C#N)c(NCC(c3ccc(Cl)cc3)N3CCCCC3)o2)cc1 (stereo unspecified)	74.3%
CC1(C(=O)O)CCC(N)(C(=O)O)C1(C)C (stereo unspecified)	101%
CCCCCC#CC1OC23CCCCC2C(C#N)(C(=N)O3)C1(C#N)C#N (stereo unspecified)	81%
CC1=C2[C@@H](CC1)[C@]1(C)O[C@@](C(C)C)(C[C@H]1OC(=O)CO)[C@H]2OC(=O)CCCc1ccccc1	1.28% (active)
COC(=O)C1(C)COP(=O)(NC23CC4CC(CC(C4)C2)C3)OC1 (stereo unspecified)	119%
Cl/C(=N\Nc1ccccc1)c1ccccc1	101%
O=C1c2ccccc2C(=O)c2c1oc1oc3c(c(=O)c21)c(=O)n(-c1ccccc1)c1ccccc31	7.05% (active)
O=C(Nc1cccc(Cl)c1)c1ccc(Cl)cc1Cl	92%
COc1ccc(NC(=O)CCn2cnc3c(cc(-c4ccccc4)n3-c3ccccc3)c2=O)cc1	95.9%
Nc1cc(N)c2nc(-c3ccccc3)c(NCCc3ccc(Cl)c(Cl)c3)nc2c1	-10.5% (active)
COC(=O)[C@@H](Cc1c[nH]c2ccccc12)NC(=O)[C@H](Cc1ccccc1)NCc1ccncc1	80.6%
COc1cc(-c2nn(-c3ccc(NC(=O)c4cc(Cl)cc(Cl)c4)cc3)cc2-c2ccncc2)ccc1Cl	41%
COc1ccc(C/C(C)=C(\c2ccc(Cl)cc2)c2ccc(OCCCN(C)C)cc2)cc1	69.9%
